# Publication PMC7862700, “An all-to-all approach to the identification of sequence-specific readers for epigenetic DNA modifications on cytosine”
# Key:
# Experiment in all cases: DAPPL (digital affinity profiling via proximity ligation, sequencing); 10 mM Tris-HCl pH 7.5, 50 mM NaCl, 1 mM DTT, 4% glycerol, room temperature, 30 min; GST-TFs on glutathione beads, 16-mer random dsDNA library, 0.1% formaldehyde crosslink after washing; high values mean tight binding
# FEV = target: T1, FEV (Homo sapiens, UniProt Q99581 1-238); conditions: protein: recombinant; tags: N-terminal GST; dsDNA, one strand shown
# T1 sequence: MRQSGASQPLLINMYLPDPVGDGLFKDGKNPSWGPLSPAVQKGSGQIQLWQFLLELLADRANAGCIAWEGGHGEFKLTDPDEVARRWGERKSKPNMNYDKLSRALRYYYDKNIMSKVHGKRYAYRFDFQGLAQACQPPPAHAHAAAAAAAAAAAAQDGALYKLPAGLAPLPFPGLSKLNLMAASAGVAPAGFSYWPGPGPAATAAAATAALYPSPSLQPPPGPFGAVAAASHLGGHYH
# Procedure, shortened: (§1)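 Binding signal is each hexamer's read frequency for a factor divided by its frequency in the tag-only sample. The factors were GST-fused human transcription factors from yeast, captured on glutathione beads, DNA-barcoded and pooled with that sample. Pools were incubated with 200 nmole of a random double-stranded 16-mer DNA library in Tris/NaCl/DTT/glycerol buffer at room temperature for 30 min, then washed, crosslinked with 0.1% formaldehyde, proximity-ligated with BsaI/T4 ligase (1 h, 37 °C), PCR-amplified and sequenced on an Illumina NextSeq500.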
# ETV5 = ETV5 (Homo sapiens, UniProt P41161 1-510); conditions: protein: recombinant; tags: N-terminal GST; dsDNA, one strand shown
# Procedure, shortened: as §1
# HSF1 = HSF1 (Homo sapiens, UniProt Q00613 1-529); conditions: protein: recombinant; tags: N-terminal GST; chain copies: 3; dsDNA, one strand shown
# Procedure, shortened: as §1
# SPIC = target: T2, SPIC (Homo sapiens, UniProt Q8N5J4 1-248); conditions: protein: recombinant; tags: N-terminal GST; dsDNA, one strand shown
# T2 sequence: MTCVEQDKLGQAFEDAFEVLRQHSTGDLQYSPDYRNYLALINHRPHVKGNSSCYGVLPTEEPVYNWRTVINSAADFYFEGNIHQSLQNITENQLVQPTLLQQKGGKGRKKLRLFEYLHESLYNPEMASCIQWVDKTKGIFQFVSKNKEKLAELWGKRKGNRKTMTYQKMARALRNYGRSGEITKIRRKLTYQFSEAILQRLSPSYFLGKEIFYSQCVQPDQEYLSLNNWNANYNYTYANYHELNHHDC
# Procedure, shortened: as §1
# ELF4 = ELF4 (Homo sapiens, UniProt Q99607 1-663); conditions: protein: recombinant; tags: N-terminal GST; dsDNA, one strand shown
# Procedure, shortened: as §1
# ELK4 = target: T3, ELK4 (Homo sapiens, UniProt P28324-2 1-405); conditions: protein: recombinant; tags: N-terminal GST; dsDNA, one strand shown
# T3 sequence: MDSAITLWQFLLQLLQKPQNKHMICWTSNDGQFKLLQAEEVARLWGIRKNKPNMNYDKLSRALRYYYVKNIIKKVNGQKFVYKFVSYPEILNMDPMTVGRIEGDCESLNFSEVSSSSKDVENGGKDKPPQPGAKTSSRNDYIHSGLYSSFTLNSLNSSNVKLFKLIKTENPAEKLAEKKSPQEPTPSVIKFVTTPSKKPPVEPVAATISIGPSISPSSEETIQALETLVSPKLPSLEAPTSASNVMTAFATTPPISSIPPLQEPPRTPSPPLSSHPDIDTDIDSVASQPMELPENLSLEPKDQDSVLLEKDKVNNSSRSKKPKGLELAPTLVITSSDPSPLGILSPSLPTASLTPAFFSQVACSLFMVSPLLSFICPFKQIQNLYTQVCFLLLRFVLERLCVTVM
# Procedure, shortened: as §1
# ETV2 = target: T4, ETV2 (Homo sapiens, UniProt O00321 1-342); conditions: protein: recombinant; tags: N-terminal GST; dsDNA, one strand shown
# T4 sequence: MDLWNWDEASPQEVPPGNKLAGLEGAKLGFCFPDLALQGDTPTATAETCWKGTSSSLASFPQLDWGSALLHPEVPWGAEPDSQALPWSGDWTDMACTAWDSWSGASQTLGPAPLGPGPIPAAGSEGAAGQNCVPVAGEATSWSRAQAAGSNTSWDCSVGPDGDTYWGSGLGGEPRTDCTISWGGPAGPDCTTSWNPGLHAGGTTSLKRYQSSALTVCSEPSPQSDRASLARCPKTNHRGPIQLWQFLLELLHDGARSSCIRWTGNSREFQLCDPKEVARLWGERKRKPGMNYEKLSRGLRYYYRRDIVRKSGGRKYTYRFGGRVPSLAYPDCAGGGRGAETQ
# Procedure, shortened: as §1
# ELF3 = target: T5, ELF3 (Homo sapiens, UniProt P78545 1-371); conditions: protein: recombinant; tags: N-terminal GST; dsDNA, one strand shown
# T5 sequence: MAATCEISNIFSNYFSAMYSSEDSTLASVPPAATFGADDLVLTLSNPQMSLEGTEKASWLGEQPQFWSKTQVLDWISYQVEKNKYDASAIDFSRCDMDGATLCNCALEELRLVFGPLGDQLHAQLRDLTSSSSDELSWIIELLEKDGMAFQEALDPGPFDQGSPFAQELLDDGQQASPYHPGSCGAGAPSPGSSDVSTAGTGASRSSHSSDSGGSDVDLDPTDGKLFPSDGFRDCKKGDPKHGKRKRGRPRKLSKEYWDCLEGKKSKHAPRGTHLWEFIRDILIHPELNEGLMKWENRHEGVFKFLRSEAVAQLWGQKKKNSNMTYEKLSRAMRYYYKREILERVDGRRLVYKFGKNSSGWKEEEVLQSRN
# Procedure, shortened: as §1
# CRX = CRX (Homo sapiens, UniProt O43186 1-299); conditions: protein: recombinant; tags: N-terminal GST; dsDNA, one strand shown
# Procedure, shortened: as §1
# ETV1 = ETV1 (Homo sapiens, UniProt P50549 1-477); conditions: protein: recombinant; tags: N-terminal GST; dsDNA, one strand shown
# Procedure, shortened: as §1
# ERF = target: T6, ERF (Homo sapiens, UniProt P50548 1-548); conditions: protein: recombinant; tags: N-terminal GST; dsDNA, one strand shown
# T6 sequence: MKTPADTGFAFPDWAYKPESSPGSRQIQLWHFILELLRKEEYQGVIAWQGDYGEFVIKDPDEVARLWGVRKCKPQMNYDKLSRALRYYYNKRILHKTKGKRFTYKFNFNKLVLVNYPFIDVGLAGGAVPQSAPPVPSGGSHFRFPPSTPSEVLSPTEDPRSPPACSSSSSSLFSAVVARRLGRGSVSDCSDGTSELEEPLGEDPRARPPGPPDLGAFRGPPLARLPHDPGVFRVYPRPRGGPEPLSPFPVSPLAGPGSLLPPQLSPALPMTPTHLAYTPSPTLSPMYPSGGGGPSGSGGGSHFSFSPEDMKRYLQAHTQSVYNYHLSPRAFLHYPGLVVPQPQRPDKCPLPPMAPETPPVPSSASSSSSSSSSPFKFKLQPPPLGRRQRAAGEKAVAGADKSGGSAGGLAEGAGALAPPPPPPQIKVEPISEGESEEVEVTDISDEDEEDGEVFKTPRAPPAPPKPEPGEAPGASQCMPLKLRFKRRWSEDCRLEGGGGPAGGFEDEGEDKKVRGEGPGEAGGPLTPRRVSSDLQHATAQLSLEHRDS
# Procedure, shortened: as §1
# ETV3L = target: T7, ETV3L (Homo sapiens, UniProt Q6ZN32 1-361); conditions: protein: recombinant; tags: N-terminal GST; dsDNA, one strand shown
# T7 sequence: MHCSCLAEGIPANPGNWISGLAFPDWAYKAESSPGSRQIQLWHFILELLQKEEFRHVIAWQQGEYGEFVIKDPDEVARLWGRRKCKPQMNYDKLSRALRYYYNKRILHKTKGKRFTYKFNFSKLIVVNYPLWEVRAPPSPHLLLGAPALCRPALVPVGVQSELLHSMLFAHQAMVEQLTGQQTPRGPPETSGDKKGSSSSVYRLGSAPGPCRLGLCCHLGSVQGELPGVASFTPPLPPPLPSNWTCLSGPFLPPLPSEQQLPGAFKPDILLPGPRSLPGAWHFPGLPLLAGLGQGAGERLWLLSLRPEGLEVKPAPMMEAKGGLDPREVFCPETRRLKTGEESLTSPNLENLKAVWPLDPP
# Procedure, shortened: as §1
# ETS2 = target: T8, ETS2 (Homo sapiens, UniProt P15036 1-469); conditions: protein: recombinant; tags: N-terminal GST; dsDNA, one strand shown
# T8 sequence: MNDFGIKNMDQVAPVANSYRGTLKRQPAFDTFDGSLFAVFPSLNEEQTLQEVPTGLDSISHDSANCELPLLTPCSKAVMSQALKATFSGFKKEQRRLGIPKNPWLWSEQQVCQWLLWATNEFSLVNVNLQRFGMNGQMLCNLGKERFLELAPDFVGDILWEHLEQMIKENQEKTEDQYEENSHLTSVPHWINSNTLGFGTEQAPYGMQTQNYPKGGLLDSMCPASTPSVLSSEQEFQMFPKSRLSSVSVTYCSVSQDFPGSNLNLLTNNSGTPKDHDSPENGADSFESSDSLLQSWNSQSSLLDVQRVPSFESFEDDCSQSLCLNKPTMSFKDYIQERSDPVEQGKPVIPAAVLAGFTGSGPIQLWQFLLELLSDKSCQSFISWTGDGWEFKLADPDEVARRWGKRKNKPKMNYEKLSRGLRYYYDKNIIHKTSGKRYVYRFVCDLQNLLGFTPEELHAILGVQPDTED
# Procedure, shortened: as §1
# SPDEF = target: T9, SPDEF (Homo sapiens, UniProt O95238 1-335); conditions: protein: recombinant; tags: N-terminal GST; dsDNA, one strand shown
# T9 sequence: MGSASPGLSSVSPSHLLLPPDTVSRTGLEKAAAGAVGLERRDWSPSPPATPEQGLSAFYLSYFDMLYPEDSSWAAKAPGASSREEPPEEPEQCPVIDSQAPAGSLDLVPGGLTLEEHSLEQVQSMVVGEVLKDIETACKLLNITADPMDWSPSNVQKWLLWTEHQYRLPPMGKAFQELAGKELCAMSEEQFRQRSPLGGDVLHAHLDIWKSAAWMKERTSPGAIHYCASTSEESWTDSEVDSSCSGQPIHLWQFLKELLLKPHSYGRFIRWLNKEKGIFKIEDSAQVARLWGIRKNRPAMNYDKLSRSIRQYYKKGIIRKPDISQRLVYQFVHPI
# Procedure, shortened: as §1
# ETV7 = target: T10, ETV7 (Homo sapiens, UniProt Q9Y603 1-341); conditions: protein: recombinant; tags: N-terminal GST; dsDNA, one strand shown
# T10 sequence: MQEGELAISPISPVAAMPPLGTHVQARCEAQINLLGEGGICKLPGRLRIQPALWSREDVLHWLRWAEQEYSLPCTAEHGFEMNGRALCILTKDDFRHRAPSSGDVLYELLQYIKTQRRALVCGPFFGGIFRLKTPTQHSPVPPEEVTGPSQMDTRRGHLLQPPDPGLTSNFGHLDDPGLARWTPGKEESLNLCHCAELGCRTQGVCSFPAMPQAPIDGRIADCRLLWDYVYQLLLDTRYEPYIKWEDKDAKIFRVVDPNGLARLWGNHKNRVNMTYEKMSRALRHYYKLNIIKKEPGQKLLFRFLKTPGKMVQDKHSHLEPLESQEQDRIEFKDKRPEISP
# Procedure, shortened: as §1
# ELF5 = target: T11, ELF5 (Homo sapiens, UniProt Q9UKW6-2 1-255); conditions: protein: recombinant; tags: N-terminal GST; dsDNA, one strand shown
# T11 sequence: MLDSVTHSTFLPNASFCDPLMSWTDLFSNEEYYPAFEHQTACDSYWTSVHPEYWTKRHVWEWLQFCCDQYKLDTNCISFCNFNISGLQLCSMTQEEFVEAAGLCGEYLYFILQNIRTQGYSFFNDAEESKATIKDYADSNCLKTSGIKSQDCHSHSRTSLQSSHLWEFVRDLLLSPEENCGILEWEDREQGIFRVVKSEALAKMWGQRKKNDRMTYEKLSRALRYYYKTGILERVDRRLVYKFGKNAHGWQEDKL
# Procedure, shortened: as §1
# ETV3 = target: T12, ETV3 (Homo sapiens, UniProt P41162-2 1-143); conditions: protein: recombinant; tags: N-terminal GST; dsDNA, one strand shown
# T12 sequence: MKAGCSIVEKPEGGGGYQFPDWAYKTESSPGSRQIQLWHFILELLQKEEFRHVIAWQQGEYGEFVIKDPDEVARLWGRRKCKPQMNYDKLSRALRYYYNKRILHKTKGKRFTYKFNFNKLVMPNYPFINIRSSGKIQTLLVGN
# Procedure, shortened: as §1
# ETV6 = ETV6 (Homo sapiens, UniProt P41212 1-452); conditions: protein: recombinant; tags: N-terminal GST; dsDNA, one strand shown
# Procedure, shortened: as §1
# Chain of CRX (O43186 whole entry): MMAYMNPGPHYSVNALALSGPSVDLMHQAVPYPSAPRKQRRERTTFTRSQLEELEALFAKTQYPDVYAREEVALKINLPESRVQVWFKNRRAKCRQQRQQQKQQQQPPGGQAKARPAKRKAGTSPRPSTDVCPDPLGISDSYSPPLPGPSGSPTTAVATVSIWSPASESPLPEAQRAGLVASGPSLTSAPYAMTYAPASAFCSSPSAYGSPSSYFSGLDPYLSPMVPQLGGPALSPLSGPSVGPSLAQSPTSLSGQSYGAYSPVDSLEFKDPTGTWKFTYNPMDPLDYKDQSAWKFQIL
# Chain of HSF1 (Q00613 whole entry): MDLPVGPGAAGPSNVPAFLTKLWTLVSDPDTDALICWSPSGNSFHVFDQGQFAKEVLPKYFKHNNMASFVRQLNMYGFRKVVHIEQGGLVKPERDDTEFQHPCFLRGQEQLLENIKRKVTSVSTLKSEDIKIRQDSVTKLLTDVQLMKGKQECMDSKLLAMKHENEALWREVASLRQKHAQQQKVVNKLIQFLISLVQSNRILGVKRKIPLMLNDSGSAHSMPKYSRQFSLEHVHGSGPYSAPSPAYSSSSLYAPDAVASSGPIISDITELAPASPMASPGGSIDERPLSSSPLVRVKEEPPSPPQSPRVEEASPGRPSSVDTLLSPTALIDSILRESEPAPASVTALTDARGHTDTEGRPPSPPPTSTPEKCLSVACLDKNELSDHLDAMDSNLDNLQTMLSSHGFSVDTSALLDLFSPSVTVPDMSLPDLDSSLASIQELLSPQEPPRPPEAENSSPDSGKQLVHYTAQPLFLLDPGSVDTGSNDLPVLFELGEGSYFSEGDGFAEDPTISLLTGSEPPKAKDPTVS
# Chain of ELF4 (Q99607 whole entry): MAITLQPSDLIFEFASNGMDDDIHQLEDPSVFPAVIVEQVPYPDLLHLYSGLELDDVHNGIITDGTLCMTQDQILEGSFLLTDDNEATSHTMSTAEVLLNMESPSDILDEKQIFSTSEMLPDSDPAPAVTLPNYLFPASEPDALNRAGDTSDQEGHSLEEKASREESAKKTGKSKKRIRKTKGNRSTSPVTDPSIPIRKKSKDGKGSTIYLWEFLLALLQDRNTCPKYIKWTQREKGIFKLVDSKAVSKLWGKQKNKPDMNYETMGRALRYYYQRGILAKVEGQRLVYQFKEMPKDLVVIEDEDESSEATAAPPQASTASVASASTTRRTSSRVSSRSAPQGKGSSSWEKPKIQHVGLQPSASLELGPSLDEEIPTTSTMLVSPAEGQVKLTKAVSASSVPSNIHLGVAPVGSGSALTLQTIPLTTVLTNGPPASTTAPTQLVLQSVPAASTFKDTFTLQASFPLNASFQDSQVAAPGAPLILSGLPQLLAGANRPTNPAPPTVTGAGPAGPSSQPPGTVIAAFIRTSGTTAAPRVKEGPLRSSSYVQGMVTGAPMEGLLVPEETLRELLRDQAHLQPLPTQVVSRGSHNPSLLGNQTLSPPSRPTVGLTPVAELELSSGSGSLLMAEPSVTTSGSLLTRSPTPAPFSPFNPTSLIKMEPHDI
# Chain of ETV5 (P41161 whole entry): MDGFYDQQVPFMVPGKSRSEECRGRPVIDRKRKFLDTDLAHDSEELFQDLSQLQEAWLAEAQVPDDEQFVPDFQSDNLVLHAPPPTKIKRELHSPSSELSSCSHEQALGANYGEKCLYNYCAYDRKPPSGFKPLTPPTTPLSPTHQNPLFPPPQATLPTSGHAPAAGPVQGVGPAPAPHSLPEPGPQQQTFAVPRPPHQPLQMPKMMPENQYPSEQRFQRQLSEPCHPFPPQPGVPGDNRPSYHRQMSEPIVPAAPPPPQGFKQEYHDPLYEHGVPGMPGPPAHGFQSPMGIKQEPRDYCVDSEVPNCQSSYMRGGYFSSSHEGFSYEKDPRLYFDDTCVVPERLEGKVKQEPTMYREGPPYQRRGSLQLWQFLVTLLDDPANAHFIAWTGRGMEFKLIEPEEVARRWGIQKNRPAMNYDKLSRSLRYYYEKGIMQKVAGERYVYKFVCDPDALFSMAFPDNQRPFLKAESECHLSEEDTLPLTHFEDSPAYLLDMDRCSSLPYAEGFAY
# Chain of ETV6 (P41212 whole entry): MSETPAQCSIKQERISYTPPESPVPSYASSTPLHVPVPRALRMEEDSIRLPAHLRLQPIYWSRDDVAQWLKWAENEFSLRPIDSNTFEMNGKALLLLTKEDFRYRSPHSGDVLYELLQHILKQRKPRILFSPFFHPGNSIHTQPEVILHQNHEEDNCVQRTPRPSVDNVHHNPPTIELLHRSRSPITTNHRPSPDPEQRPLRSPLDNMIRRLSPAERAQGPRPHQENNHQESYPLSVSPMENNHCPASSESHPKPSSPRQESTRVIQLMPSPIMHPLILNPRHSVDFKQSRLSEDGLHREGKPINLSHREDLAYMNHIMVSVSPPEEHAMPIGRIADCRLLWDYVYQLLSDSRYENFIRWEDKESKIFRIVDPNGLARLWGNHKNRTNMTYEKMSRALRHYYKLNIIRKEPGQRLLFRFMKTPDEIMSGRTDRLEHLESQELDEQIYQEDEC
# Chain of ETV1 (P50549 whole entry): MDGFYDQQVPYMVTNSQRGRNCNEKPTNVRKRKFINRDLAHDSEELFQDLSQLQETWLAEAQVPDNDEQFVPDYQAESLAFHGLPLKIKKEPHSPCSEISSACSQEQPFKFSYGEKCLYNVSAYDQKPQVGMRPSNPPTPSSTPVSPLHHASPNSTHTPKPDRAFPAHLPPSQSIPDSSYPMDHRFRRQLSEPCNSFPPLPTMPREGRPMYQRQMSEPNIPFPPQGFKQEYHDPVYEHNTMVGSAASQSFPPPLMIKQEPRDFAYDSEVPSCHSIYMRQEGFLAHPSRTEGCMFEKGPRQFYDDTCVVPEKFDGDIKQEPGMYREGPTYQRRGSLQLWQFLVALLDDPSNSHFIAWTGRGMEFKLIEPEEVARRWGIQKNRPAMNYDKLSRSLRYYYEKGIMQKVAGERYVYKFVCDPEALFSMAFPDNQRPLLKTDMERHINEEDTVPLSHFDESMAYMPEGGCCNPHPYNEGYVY
sequence,measurement,setting,value
GGCTCT,binding signal,FEV,"1.35 fold enrichment (6-mer frequency, TF over GST control)"
same,binding signal,ETV5,"1.19 fold enrichment (6-mer frequency, TF over GST control)"
same,binding signal,HSF1,"1.32 fold enrichment (6-mer frequency, TF over GST control)"
same,binding signal,SPIC,"1.34 fold enrichment (6-mer frequency, TF over GST control)"
same,binding signal,ELF4,"1.37 fold enrichment (6-mer frequency, TF over GST control)"
same,binding signal,ELK4,"1.22 fold enrichment (6-mer frequency, TF over GST control)"
same,binding signal,ETV2,"1.4 fold enrichment (6-mer frequency, TF over GST control)"
same,binding signal,ELF3,"1.44 fold enrichment (6-mer frequency, TF over GST control)"
same,binding signal,CRX,"1.27 fold enrichment (6-mer frequency, TF over GST control)"
same,binding signal,ETV1,"1.42 fold enrichment (6-mer frequency, TF over GST control)"
same,binding signal,ERF,"1.36 fold enrichment (6-mer frequency, TF over GST control)"
same,binding signal,ETV3L,"1.34 fold enrichment (6-mer frequency, TF over GST control)"
same,binding signal,ETS2,"1.2 fold enrichment (6-mer frequency, TF over GST control)"
same,binding signal,SPDEF,"1.13 fold enrichment (6-mer frequency, TF over GST control)"
same,binding signal,ETV7,"1.44 fold enrichment (6-mer frequency, TF over GST control)"
same,binding signal,ELF5,"1.15 fold enrichment (6-mer frequency, TF over GST control)"
same,binding signal,ETV3,"1.34 fold enrichment (6-mer frequency, TF over GST control)"
same,binding signal,ETV6,"1.3 fold enrichment (6-mer frequency, TF over GST control)"
